In all, about 33,000 sequences were measured (“E-score (-0.5 to 0.5)”: median about -0.043, highest 2% from about 0.37 on). The entries come from a sample that favours the highest values as a whole.
target: T1, Upc2 (UniProt Q12151); experiment: PBM E-score (8-mer binding enrichment) (E-score (-0.5 to 0.5)); higher = stronger / more preferred TF binding; settings: protein concentration: 200 nM; construct: GST-full length
T1 sequence: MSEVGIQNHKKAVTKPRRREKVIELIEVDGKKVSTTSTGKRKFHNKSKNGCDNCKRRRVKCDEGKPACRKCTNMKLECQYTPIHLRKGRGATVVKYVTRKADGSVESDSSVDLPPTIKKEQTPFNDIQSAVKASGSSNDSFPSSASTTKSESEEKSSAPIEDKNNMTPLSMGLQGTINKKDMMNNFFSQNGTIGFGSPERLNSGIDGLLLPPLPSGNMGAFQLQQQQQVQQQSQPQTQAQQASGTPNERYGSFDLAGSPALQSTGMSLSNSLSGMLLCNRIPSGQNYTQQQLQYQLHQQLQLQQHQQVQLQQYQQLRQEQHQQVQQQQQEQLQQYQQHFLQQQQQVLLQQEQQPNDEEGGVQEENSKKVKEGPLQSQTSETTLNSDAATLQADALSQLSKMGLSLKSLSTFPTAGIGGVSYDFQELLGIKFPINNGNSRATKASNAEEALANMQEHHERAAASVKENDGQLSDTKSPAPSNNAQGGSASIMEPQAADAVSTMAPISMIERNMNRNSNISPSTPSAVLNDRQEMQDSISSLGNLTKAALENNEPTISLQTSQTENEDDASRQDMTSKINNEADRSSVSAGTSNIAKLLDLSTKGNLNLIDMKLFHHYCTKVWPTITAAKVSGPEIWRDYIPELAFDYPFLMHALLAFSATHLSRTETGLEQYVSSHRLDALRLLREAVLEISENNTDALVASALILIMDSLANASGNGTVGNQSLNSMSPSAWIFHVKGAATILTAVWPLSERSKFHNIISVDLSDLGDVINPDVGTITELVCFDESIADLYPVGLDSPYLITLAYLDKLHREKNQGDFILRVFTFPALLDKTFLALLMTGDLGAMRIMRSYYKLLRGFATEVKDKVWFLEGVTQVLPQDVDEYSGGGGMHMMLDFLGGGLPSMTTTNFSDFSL
How it was run: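 For each ungapped eight-base word taken together with its reverse complement, the Universal PBM Analysis Suite assigned an E-score. Binding data came from GST-tagged yeast transcription factors, applied at about 100-200 nM, on universal all-10-mer Agilent arrays made double-stranded by primer extension. Fluorescent anti-GST marked bound protein, and scans were normalised with masliner.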

Compared with TGCGGCAA, ATATCTAC is higher in “PBM E-score” value: -0.127 for the first, 0.0208 for the second.

First: CTGCTCAC
Second: AGCGTGAA
The “PBM E-score” value of the first is higher: 0.00302 for the first, -0.0302 for the second.

First: ACAGCTAT
Second: GGGTCGTA
The “PBM E-score” value of the first is lower: -0.0224 for the first, 0.42 for the second.

Going from AGGTCGTA to CGGTCGGA, the “PBM E-score” value falls from 0.451 to -0.0376.

First: GGGTCGGA
Second: CGGTCGTA
The “PBM E-score” value of the first is lower: 0.0691 for the first, 0.442 for the second.

First: CGGTCGTC
Second: GGGTCGAA
The “PBM E-score” value of the first is lower: 0.0119 for the first, 0.0267 for the second.

First: AGGTCGTG
Second: AGGTCGTC
The “PBM E-score” value of the first is higher: 0.0575 for the first, 0.0416 for the second.

Going from CTGGGTGC to GCGCACTA, the “PBM E-score” value rises from -0.106 to -0.00558.

First: CGGCTGCC
Second: AACGACCG
The “PBM E-score” value of the first is lower: -0.0671 for the first, 0.403 for the second.

Compared with AGCGACCT, ACCGACCG is lower in “PBM E-score” value: 0.132 for the first, 0.13 for the second.

Compared with AACGACCC, CACGACCA is lower in “PBM E-score” value: 0.365 for the first, -0.0648 for the second.

Compared with TCCGACCA, TACGACCA is higher in “PBM E-score” value: 0.0761 for the first, 0.45 for the second.

Compared with TGCGACCA, AACGACCT is higher in “PBM E-score” value: 0.0986 for the first, 0.386 for the second.

First: CACGACCG
Second: AACGACCA
The “PBM E-score” value of the first is lower: 0.00924 for the first, 0.405 for the second.

Going from GACGACCA to CAGCATAA, the “PBM E-score” value falls from 0.071 to -0.0242.

Going from GGACCTAC to CCGATCTC, the “PBM E-score” value falls from 0.0699 to -0.136.

Compared with AATGAGTC, ATTGGAAC is higher in “PBM E-score” value: -0.0524 for the first, -0.0244 for the second.

First: GGCTAACC
Second: AAGTCGTG
The “PBM E-score” value of the first is higher: -0.0479 for the first, -0.0736 for the second.

First: CAGTCGTA
Second: AAGTCGTC
The “PBM E-score” value of the first is higher: 0.416 for the first, 0.121 for the second.

Compared with GAGTCGTA, CAGTCGGA is lower in “PBM E-score” value: 0.43 for the first, -0.016 for the second.

Going from AAGTCGTA to GAGTCGCA, the “PBM E-score” value falls from 0.416 to 0.0248.

Compared with GAGTCGGA, CAGTCGTC is lower in “PBM E-score” value: -0.0556 for the first, -0.106 for the second.

Compared with GGACATTA, AAATCTAA is lower in “PBM E-score” value: 0.01 for the first, -0.16 for the second.

Going from TCGCATCA to CCGGGCAC, the “PBM E-score” value falls from 0.209 to -0.214.

First: ACAGATGC
Second: AAGATTGA
The “PBM E-score” value of the first is higher: -0.00973 for the first, -0.156 for the second.

Going from CAACGAAG to AAACGAAA, the “PBM E-score” value rises from 0.235 to 0.46.

Going from AACCGAAT to AAACGAAG, the “PBM E-score” value rises from 0.277 to 0.464.

Going from AAACGAAT to CAACGAAA, the “PBM E-score” value falls from 0.451 to 0.221.

First: TAACGAAA
Second: AAACGTAT
The “PBM E-score” value of the first is higher: 0.334 for the first, 0.328 for the second.

First: AGACGAAG
Second: ACTCGACA
The “PBM E-score” value of the first is higher: 0.0695 for the first, 0.0576 for the second.

Going from ACGCACTC to GGTTGGGA, the “PBM E-score” value falls from 0.151 to -0.0786.

Going from CCCTGCGC to CGTACAGA, the “PBM E-score” value rises from -0.276 to 0.41.

Going from CGTACAGC to AGTACAGA, the “PBM E-score” value falls from 0.446 to -0.0613.

Compared with AGTACAGC, CCTACAGC is lower in “PBM E-score” value: -0.156 for the first, -0.334 for the second.

Going from GGTACAGA to AGCAGACC, the “PBM E-score” value falls from -0.0181 to -0.0454.

Compared with ATGGTACG, CAGGTACA is lower in “PBM E-score” value: 0.388 for the first, -0.226 for the second.

Going from AAGGTACC to ATGGTACC, the “PBM E-score” value falls from -0.0716 to -0.257.

First: AAGGTACG
Second: AAGGTACT
The “PBM E-score” value of the first is higher: 0.393 for the first, 0.00877 for the second.

Compared with CAGGTACC, ATGGTACA is lower in “PBM E-score” value: -0.112 for the first, -0.173 for the second.

Compared with CAGGTACG, CTTAGATA is lower in “PBM E-score” value: 0.396 for the first, -0.0328 for the second.

First: AGCGTGGA
Second: CAGAGACA
The “PBM E-score” value of the first is higher: -0.0828 for the first, -0.356 for the second.

Compared with AGCTCGTC, CGCTCGGA is higher in “PBM E-score” value: 0.103 for the first, 0.163 for the second.

Going from GGCTCGAA to GGCTCGTA, the “PBM E-score” value rises from -0.0434 to 0.472.

For GGCTCGGA, the “PBM E-score” value was 0.0556.
